Assay results taken from PubChem BioAssay (EPA / NIEHS).
The source made the active and inactive calls. How the source made its calls: active means hit-call score of the fitted dose curve at least 0.9, where 1 is the maximum; inactive means score below 0.9.

Tests used:
Settings in all cases: mRNA level, 48 h; actives raise or lower the signal
[1] = read-out: Cytochrome P450 3A4 (Homo sapiens) (UniProt P08684); assay: LTEA_HepaRG_CYP3A4: Life Technologies and Expression Analysis (LTEA) Assay for CYP3A4 using HepaRG (AID 2283487)
In short: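 Differentiated HepaRG cells in serum-free induction medium exposed in duplicate for 48 h to 8 half-log concentrations up to 100 uM in 0.5% DMSO. CYP3A4 mRNA measured by qRT-PCR normalized to ACTB, GAPDH and POLR2A; bidirectional fit versus DMSO.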

[2] = read-out: DNA damage-inducible transcript 3 (DDIT3), DDIT3 (gene 1649); assay: LTEA_HepaRG_DDIT3: Life Technologies and Expression Analysis (LTEA) Assay for DNA damage-inducible transcript 3 (DDIT3) using HepaRG (AID 2283488)
In short: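 Differentiated human HepaRG cells in serum-free induction medium were exposed in duplicate for 48 h to 8 concentrations (top 100 uM, half-log steps, 0.5% DMSO). DDIT3 mRNA measured by TaqMan qRT-PCR, normalized to ACTB/GAPDH/POLR2A; bidirectional fit versus DMSO.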

[3] = read-out: Pro-epidermal growth factor (Homo sapiens) (UniProt P01133); assay: LTEA_HepaRG_EGF: Life Technologies and Expression Analysis (LTEA) Assay for Epidermal growth factor (EGF) using HepaRG (AID 2283489)
In short: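 EGF transcript measured by Fluidigm TaqMan qRT-PCR with three housekeeping genes for normalization, 48 h after dosing HepaRG cultures in duplicate (top 100 uM, half-log steps, 0.5% DMSO vehicle). Gain or loss relative to DMSO fitted.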

[4] = read-out: Early growth response protein 1 (EGR1) transcription factor, EGR1 (gene 1958); assay: LTEA_HepaRG_EGR1: Life Technologies and Expression Analysis (LTEA) Assay for Early growth response protein 1 (EGR1) transcription factor using HepaRG (AID 2283490)
In short: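 Differentiated HepaRG cells in serum-free induction medium exposed 48 hours, duplicate, to 8 half-log concentrations up to 100 uM in 0.5% DMSO. EGR1 mRNA measured by TaqMan qRT-PCR, normalized to ACTB, GAPDH, POLR2A; bidirectional fit versus DMSO.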

[5] = read-out: Ezrin (EZR), EZR (gene 7430); assay: LTEA_HepaRG_EZR: Life Technologies and Expression Analysis (LTEA) Assay for Ezrin (EZR) using HepaRG (AID 2283491)
In short: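 Differentiated human HepaRG cells, 48 h after plating, were exposed in serum-free induction medium for 48 hours to eight half-log concentrations up to 100 uM in 0.5% DMSO. EZR mRNA was measured by TaqMan qRT-PCR, normalized to ACTB, GAPDH and POLR2A, and fitted bidirectionally against DMSO.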

[6] = read-out: Cytochrome P450 3A7 (Homo sapiens) (UniProt P24462); assay: LTEA_HepaRG_CYP3A7: Life Technologies and Expression Analysis (LTEA) Assay for CYP3A7 using HepaRG (AID 2283492)
In short: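 CYP3A7 transcript measured by qRT-PCR (ACTB, GAPDH, POLR2A normalization) after 48 h chemical exposure of HepaRG cells in duplicate. Eight half-log concentrations, maximum 100 uM, 0.5% DMSO vehicle; bidirectional curve fitting against DMSO baseline.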

CYP3A5 (gene 1577) = assay: LTEA_HepaRG_CYP3A5: Life Technologies and Expression Analysis (LTEA) Assay for CYP3A5 using HepaRG (AID 2283493)
In short: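 Differentiated HepaRG cells in serum-free induction medium were dosed 48 h with test chemicals (8-point half-log series, top 100 uM, 0.5% DMSO, duplicate). CYP3A5 mRNA measured by qRT-PCR, normalized to ACTB, GAPDH, POLR2A; bidirectional fit versus DMSO.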

[7] = read-out: Fatty Acid-Binding Protein 1 (FABP1), FABP1 (gene 2168); assay: LTEA_HepaRG_FABP1: Life Technologies and Expression Analysis (LTEA) Assay for Fatty Acid-Binding Protein 1 (FABP1) using HepaRG (AID 2283494)
In short: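 Differentiated human HepaRG cells exposed 48 h in serum-free induction medium to eight half-log concentrations up to 100 uM (0.5% DMSO), duplicate. FABP1 mRNA by qRT-PCR, normalised to ACTB, GAPDH, POLR2A; bidirectional fitting against DMSO.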

[8] = read-out: Cytochrome P450 7A1 (Homo sapiens) (UniProt P22680); assay: LTEA_HepaRG_CYP7A1: Life Technologies and Expression Analysis (LTEA) Assay for Cytochrome P450 7A1 (CYP7A1) using HepaRG (AID 2283496)
In short: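 Gene expression endpoint in human HepaRG liver cells treated for 48 h with test chemicals (up to 100 uM, 0.5% DMSO). Values come from bidirectional concentration-response fitting versus DMSO.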

[9] = read-out: Glutathione S-Transferase (GSTA2), GSTA2 (gene 2939); assay: LTEA_HepaRG_GSTA2: Life Technologies and Expression Analysis (LTEA) Assay for Glutathione S-Transferase (GSTA2) using HepaRG (AID 2283497)
In short: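 Differentiated human HepaRG cells were exposed in duplicate for 48 h in serum-free induction medium, 8 points from 100 uM top in half-log steps, 0.5% DMSO. GSTA2 mRNA was measured by TaqMan qRT-PCR, normalized to ACTB, GAPDH and POLR2A; bidirectional fit versus DMSO.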

[10] = read-out: growth arrest and DNA damage 45 (GADD45G), GADD45G (gene 10912); assay: LTEA_HepaRG_GADD45G: Life Technologies and Expression Analysis (LTEA) Assay for growth arrest and DNA damage 45 (GADD45G) using HepaRG (AID 2283499)
In short: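 GADD45G transcript level by qRT-PCR (housekeeping-normalized: ACTB, GAPDH, POLR2A) after 48 h chemical treatment of a single HepaRG lot in serum-free induction medium; eight-point half-log series up to 100 uM in 0.5% DMSO, duplicates, up- or down-regulation scored.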

[11] = read-out: Glutamate-cysteine ligase regulatory (GCLM), GCLM (gene 2730); assay: LTEA_HepaRG_GCLM: Life Technologies and Expression Analysis (LTEA) Assay for Glutamate-cysteine ligase regulatory (GCLM) using HepaRG (AID 2283500)
In short: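 Differentiated human HepaRG cells exposed 48 h in serum-free induction medium to 8-point half-log concentrations (top 100 uM, 0.5% DMSO), in duplicate. GCLM mRNA quantified by qRT-PCR, normalized to ACTB, GAPDH, POLR2A; bidirectional fitting versus DMSO.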

[12] = read-out: Glutathione S-transferase M3 (GSTM3), GSTM3 (gene 2947); assay: LTEA_HepaRG_GSTM3: Life Technologies and Expression Analysis (LTEA) Assay for Glutathione S-transferase M3 (GSTM3) using HepaRG (AID 2283501)
In short: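 GSTM3 transcript levels came from Fluidigm TaqMan qRT-PCR normalized to three housekeeping genes, fitted in both directions against DMSO. HepaRG cultures received chemicals for 48 h in serum-free induction medium (0.5% DMSO), 8 half-log concentrations up to 100 uM, duplicate.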

[13] = read-out: Heat shock 70 kDa protein 1 (HSPA1A), gene 3303; assay: LTEA_HepaRG_HSPA1A: Life Technologies and Expression Analysis (LTEA) Assay for Heat shock 70 kDa protein 1 (HSPA1A) using HepaRG (AID 2283502)
In short: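 Differentiated human HepaRG cells in serum-free induction medium were exposed in duplicate for 48 h to eight concentrations (top 100 uM, half-log steps, 0.5% DMSO). HSPA1A mRNA was quantified by qRT-PCR, normalized to ACTB, GAPDH and POLR2A, and fitted bidirectionally against DMSO.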

[14] = read-out: Hypoxia-inducible factor 1-alpha (Homo sapiens) (UniProt Q16665); assay: LTEA_HepaRG_HIF1A: Life Technologies and Expression Analysis (LTEA) Assay for Hypoxia-inducible factor 1 (HIF1A) Trancription factor using HepaRG (AID 2283503)
In short: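 HepaRG, 48 h exposure, 8-pt half-log series from 100 uM, 0.5% DMSO vehicle, duplicates. Readout: HIF1A transcript by qRT-PCR (Fluidigm array), housekeeping-normalised. Bidirectional curve fit vs DMSO baseline.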

[15] = read-out: 3-Hydroxy-3-Methylglutaryl-CoA Synthase 2 (HMGCS2), HMGCS2 (gene 3158); assay: LTEA_HepaRG_HMGCS2: Life Technologies and Expression Analysis (LTEA) Assay for 3-Hydroxy-3-Methylglutaryl-CoA Synthase 2 (HMGCS2) using HepaRG (AID 2283504)
In short: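 Readout is HMGCS2 transcript by qRT-PCR, housekeeping-normalised (ACTB/GAPDH/POLR2A) and fitted bidirectionally against 0.5% DMSO. Differentiated HepaRG cells received chemicals 48 h, duplicate wells, eight half-log concentrations topping at 100 uM.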

HGF (gene 3082) = assay: LTEA_HepaRG_HGF: Life Technologies and Expression Analysis (LTEA) Assay for Hepatocyte Growth Facto (HGF) using HepaRG (AID 2283505)
In short: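 HGF transcript was quantified by TaqMan qRT-PCR against three housekeeping genes after 48 h treatment of HepaRG cells. Exposure ran in duplicate over eight half-log steps topping at 100 uM in 0.5% DMSO vehicle.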

[16] = read-out: Insulin Like Growth Factor 1 (IGF1), IGF1 (gene 3479); assay: LTEA_HepaRG_IGF1: Life Technologies and Expression Analysis (LTEA) Assay for Insulin Like Growth Factor 1 (IGF1) using HepaRG (AID 2283506)
In short: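 Differentiated human HepaRG cells were dosed for 48 h in serum-free induction medium with 0.5% DMSO, eight half-log concentrations up to 100 uM, in duplicate. IGF1 mRNA was quantified by qRT-PCR normalized to ACTB, GAPDH, POLR2A; bidirectional fitting versus DMSO.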

[17] = read-out: Intercellular Adhesion Molecule 1 (ICAM1), ICAM1 (gene 3383); assay: LTEA_HepaRG_ICAM1: Life Technologies and Expression Analysis (LTEA) Assay for Intercellular Adhesion Molecule 1 (ICAM1) using HepaRG (AID 2283507)
In short: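 ICAM1 transcript levels measured by qRT-PCR, normalized to three housekeeping genes (ACTB, GAPDH, POLR2A), after 48 h chemical exposure of HepaRG cells. Duplicate eight-point half-log series from 100 uM in 0.5% DMSO; gain or loss fitted against vehicle.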

[18] = read-out: Insulin-like growth factor-binding protein 1 (IGFBP1), IGFBP1 (gene 3484); assay: LTEA_HepaRG_IGFBP1: Life Technologies and Expression Analysis (LTEA) Assay for Insulin-like growth factor-binding protein 1 (IGFBP1) using HepaRG (AID 2283508)
In short: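 Read-out is qRT-PCR transcript level normalized to three housekeeping genes, fitted in both directions against 0.5% DMSO. Differentiated HepaRG cells received eight half-log concentrations (top 100 uM) in duplicate for 48 h in serum-free induction medium.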

Measured: AC50

Cytochrome P450 3A7 (Homo sapiens), sequence (P24462 whole entry, looked up): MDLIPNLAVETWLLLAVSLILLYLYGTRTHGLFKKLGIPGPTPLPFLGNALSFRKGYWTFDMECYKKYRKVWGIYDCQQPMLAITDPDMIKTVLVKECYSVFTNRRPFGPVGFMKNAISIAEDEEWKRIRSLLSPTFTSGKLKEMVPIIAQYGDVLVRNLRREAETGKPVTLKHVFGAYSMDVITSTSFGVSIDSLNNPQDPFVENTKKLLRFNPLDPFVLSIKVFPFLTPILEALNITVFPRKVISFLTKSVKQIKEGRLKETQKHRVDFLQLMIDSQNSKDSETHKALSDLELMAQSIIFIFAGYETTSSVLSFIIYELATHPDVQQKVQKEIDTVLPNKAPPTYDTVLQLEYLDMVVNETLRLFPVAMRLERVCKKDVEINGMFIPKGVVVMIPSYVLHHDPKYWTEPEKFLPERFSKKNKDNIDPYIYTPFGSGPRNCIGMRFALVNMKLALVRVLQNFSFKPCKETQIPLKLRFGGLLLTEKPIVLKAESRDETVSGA
Hypoxia-inducible factor 1-alpha (Homo sapiens), sequence (Q16665 whole entry, looked up): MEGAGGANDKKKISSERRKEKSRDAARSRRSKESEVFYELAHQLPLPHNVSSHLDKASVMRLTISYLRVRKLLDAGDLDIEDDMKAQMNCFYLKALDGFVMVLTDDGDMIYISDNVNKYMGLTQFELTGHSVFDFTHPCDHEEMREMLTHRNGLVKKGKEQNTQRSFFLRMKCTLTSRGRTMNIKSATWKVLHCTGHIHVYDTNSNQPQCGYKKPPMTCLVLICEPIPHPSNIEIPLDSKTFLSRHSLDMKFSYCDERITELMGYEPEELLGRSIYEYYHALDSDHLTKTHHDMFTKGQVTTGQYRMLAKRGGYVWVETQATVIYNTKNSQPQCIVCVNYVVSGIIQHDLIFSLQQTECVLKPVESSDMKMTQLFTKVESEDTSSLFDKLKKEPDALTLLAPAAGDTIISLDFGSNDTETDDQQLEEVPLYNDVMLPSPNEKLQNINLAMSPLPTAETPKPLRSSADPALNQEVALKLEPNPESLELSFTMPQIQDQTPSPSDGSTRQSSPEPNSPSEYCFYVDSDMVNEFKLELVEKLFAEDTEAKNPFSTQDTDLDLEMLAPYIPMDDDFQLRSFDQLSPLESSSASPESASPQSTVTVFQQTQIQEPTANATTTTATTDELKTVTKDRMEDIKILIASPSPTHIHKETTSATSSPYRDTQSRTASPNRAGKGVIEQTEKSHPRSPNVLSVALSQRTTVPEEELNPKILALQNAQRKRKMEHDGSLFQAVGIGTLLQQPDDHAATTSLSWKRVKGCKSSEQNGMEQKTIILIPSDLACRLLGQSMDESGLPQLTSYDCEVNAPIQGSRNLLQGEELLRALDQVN
Cytochrome P450 3A4 (Homo sapiens), sequence (P08684 whole entry, looked up): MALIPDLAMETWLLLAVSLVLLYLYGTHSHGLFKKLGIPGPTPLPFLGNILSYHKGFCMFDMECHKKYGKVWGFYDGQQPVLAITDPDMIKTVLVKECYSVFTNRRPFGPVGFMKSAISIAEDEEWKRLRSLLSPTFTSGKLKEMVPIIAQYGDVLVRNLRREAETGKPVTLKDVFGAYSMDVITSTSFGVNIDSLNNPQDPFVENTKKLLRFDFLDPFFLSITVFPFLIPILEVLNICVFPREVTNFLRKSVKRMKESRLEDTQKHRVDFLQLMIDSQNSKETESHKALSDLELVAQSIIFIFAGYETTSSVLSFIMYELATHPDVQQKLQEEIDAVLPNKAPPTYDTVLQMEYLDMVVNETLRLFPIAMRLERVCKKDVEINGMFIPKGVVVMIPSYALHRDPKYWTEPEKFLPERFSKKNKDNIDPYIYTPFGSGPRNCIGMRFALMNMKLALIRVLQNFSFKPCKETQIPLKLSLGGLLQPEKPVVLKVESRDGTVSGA

O=C(N[C@H]1CN2CCC1CC2)c1ccc2c(c1)OCCO2
active: [11] 0.112 µM
inactive: [1] | [2] | [3] | [4] | [5] | [6] | CYP3A5 (gene 1577) | [7] | [8] | [9] | [10] | [12] | [13] | [14] | [15] | HGF (gene 3082) | [16] | [17] | [18]

O=C(O)C1(c2ccc3c(c2)OC[C@H](Cc2ccc(-c4ccccc4)cc2)[C@H]3O)CCCC1
inactive: [3] | [6] | [8] | [10] | [11] | [12] | [15] | HGF (gene 3082)
active: [1] 4.6 µM | [2] 50 µM | [4] 81.7 µM | [5] 63.1 µM | CYP3A5 (gene 1577) 77 µM | [7] 83.9 µM | [9] 80.1 µM | [13] 78.2 µM | [14] 82.3 µM | [16] 15.8 µM | [17] 64.4 µM | [18] 50 µM

Clc1cccc(Cl)c1Cl
inactive: [1] | [2] | [3] | [4] | [5] | [6] | CYP3A5 (gene 1577) | [7] | [8] | [9] | [10] | [11] | [12] | [13] | [14] | [15] | HGF (gene 3082) | [16] | [17] | [18]
